# The whole screen tested about 310,000 compounds, of which about 14,000 (4.5%) showed an effect of 50% or more. Effects have a minus sign here. This is one part of a sample in which strong results are shown more often than they occur.
# Molecular target: human ether-à-go-go-related gene (hERG) potassium channel (human, UniProt Q12809)
# Experiment: primary screen, population patch clamp on CHO cells stably expressing hERG; higher = less effect of the substance
# 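Note: peak tail current of the secondary pulse compared with the same well before compound.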
# Chain of human ether-à-go-go-related gene (hERG) potassium channel (Q12809 whole entry, looked up): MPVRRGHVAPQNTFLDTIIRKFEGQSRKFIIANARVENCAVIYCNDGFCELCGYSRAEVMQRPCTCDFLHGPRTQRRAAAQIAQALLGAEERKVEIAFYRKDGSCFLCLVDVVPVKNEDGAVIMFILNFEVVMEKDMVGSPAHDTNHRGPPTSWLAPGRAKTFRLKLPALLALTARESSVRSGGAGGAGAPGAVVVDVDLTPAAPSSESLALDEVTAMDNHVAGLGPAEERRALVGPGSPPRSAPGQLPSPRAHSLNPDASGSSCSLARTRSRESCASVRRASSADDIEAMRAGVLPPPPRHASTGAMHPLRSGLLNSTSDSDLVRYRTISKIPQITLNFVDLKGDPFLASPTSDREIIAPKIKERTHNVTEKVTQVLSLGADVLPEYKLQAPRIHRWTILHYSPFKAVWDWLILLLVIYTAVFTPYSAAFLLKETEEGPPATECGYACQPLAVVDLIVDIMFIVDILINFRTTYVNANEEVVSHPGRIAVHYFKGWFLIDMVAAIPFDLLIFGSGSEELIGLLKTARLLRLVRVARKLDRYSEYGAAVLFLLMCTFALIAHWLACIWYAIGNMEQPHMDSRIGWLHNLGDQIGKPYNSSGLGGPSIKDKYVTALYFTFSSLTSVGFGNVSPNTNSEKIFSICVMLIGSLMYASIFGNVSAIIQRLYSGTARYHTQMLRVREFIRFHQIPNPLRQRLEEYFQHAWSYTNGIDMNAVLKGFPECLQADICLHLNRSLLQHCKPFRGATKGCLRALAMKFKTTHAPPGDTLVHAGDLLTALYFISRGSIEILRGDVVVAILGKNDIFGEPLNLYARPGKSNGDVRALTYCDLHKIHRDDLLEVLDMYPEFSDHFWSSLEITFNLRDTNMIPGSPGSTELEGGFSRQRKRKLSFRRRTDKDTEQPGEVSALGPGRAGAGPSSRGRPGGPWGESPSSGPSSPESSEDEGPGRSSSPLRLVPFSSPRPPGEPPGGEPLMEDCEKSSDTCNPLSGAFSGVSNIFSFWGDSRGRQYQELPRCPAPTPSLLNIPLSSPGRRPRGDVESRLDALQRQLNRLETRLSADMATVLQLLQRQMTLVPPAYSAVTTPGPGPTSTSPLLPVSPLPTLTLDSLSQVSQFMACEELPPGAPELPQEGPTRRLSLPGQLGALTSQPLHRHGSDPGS
row,SMILES,"hERG current change (%, negative = inhibition) at 10uM [%]"
1,CC1CCc2nc(NC(=O)CN3CCN(Cc4ccc5c(c4)OCO5)CC3)sc2C1 (stereo not drawn),-66.7
2,O=S(=O)(NC1CCCCC1N1CCN(c2ccc(F)cc2)CC1)c1ccccc1 (stereo not drawn),-7.05
3,COc1cc(-c2nc(S(=O)(=O)c3ccc(Cl)cc3)c(N3CCOCC3)o2)cc(OC)c1OC,-3.17
4,COc1ccc(OC)c(N(CC(=O)N2CCC(C)CC2)S(=O)(=O)c2ccccc2)c1,-22.2
5,CN1CCN(C(=O)c2ccc3c(c2)N(Cc2cccc(Cl)c2)C(=O)c2ccccc2S3=O)CC1 (stereo not drawn),-19.5
6,O=C(c1ccc(Br)o1)N1CCN(c2ncccn2)CC1,0.956
7,CCOC(=O)NNC(=O)CCn1c2c(c3ccccc31)CCCC2,-16.4
8,COC(=O)C1=C(c2c(C)noc2C)C[C@@H]2CC[C@H]1N2C(=O)NCCO,20
9,CCn1cc(CNC(=O)c2cc(-c3ccccc3OC)nc3ccccc23)c(C)n1,-19.5
10,O=C(NCCN1CCOCC1)c1ccc2c(c1)N(Cc1ccc(Cl)cc1)CCS2,-29.8
11,CN1CCN(c2ccc([N+](=O)[O-])cc2C(=O)c2ccc(Cl)cc2)CC1,-67.4
12,C=CCN1C(=O)c2ccc(C(=O)N3CCN(S(=O)(=O)c4ccccc4Br)CC3)cc2C1=O,-41.2
13,CCN(c1ccccc1)S(=O)(=O)c1cc2c(cc1C)n(C)c(=O)c(=O)n2C,-32
14,COc1ccc(S(=O)(=O)NCC2CCCO2)cc1NC(=O)c1ccccc1F (stereo not drawn),19.1
15,COc1ccc(S(=O)(=O)NCc2ccncc2)cc1NC(=O)c1ccccc1F,18.7
16,COc1ccc(C)cc1S(=O)(=O)N1CCCC(N2CCOCC2)C1 (stereo not drawn),13.4
17,CCOc1ccc(CNS(=O)(=O)c2c(C)nc3sccn3c2=O)cc1OC,-66.1
18,COc1ccc(C(=O)N2CCN(Cc3ccccc3)CC2)cc1[N+](=O)[O-],-52
19,Cc1oc2nc(SCCCC(=O)NCCCO)nc(N)c2c1C,9.44
20,CCOC(=O)c1c(NC(=O)CSc2ncccn2)sc2c1CC(C)(C)NC2(C)C,-55.9
21,CCOC(=O)[C@H]1[C@H]2COc3ccc(OC)cc3[C@@H]2N2C(=O)CN(Cc3ccc(F)cc3)C(=O)[C@@]12C,-26.5
22,Cc1cc(C(=O)C(=O)NC(C)C)c(C)n1-c1ccc([N+](=O)[O-])cc1,-22.8

row,SMILES,"hERG current change (%, negative = inhibition) at 10uM [%]"
1,Cn1c(CCNC(=O)c2ccco2)nc2cc(NC(=O)c3ccco3)ccc21,-14.4
2,COc1ccc(C2=NOC(C(=O)Nc3ccc4c(c3)OCCO4)C2)c(OC)c1 (stereo not drawn),3.96
3,C=CCc1ccc(OCC(O)COCC)c(OC)c1 (stereo not drawn),-3.56
4,Cl.Clc1ccc(-c2ccc(CNCc3ccccn3)o2)cc1,-52.4
5,FC(F)(F)c1cccc(N2Cc3ccccc3C2)c1,6.28
6,Cc1ccc(-n2c(C)cc(C(=O)NS(=O)(=O)c3ccc(C)cc3)c2C)cc1,-30.8
7,COc1cccc(CN2CCN(C3CCN(c4ccccc4F)CC3)CC2CCO)c1 (stereo not drawn),-74.9
8,O=C(c1ccccc1-c1nc(-c2ccc(Cl)cc2)no1)N1CCCC1,0.639
9,CCCCN(CC)Cc1c(C)[nH]c2c(ccc3ccccc32)c1=O,-74.3
10,O=C(NCc1ccc2c(c1)OCO2)c1cc2ccccc2oc1=O,12
11,CCCCSCCCNC(=O)c1cn(CC)c2ccc(S(=O)(=O)N3CCOCC3)cc2c1=O,-44.9
12,CN(CC(=O)NNC(=O)CNC(=O)c1ccccc1Cl)S(=O)(=O)c1ccc(Cl)cc1,9.57
13,O=C1CCN(CCCc2ccccc2)CCN1[C@H](CO)c1ccccc1,-29.7
14,O=C(NCC(c1ccco1)N1CCCCC1)c1cccc(S(=O)(=O)Nc2ccccc2Cl)c1 (stereo not drawn),-2.33
15,Cc1nc(CCNC(=O)Cc2ccc(F)cc2)cs1,18.9
16,CC(=O)c1cccc(OCC(=O)N2CCN(CC(=O)Nc3cccc(F)c3)CC2)c1,-42.2
17,O=C(Nc1ccc(-c2csc(Nc3cccc(C(F)(F)F)c3)n2)cc1)c1cccc(C(F)(F)F)c1,9.98
18,COCCNCCCOc1ccc(Cl)cc1Br.O=C(O)C(=O)O,-42
19,CCCCc1nc2c(C)c(N)cnc2n1Cc1cccc([N+](=O)[O-])c1,-44.1
20,Cc1ccc(NC(=O)COC(=O)CSCC(=O)Nc2cc(C)on2)c(C)c1,-17.9
21,N#Cc1c(N)n[nH]c1Cc1cccc2ccccc12,12.3
22,CCN(CC)C(=O)CSc1nnnn1-c1ccc(F)c(Cl)c1,-3.28

row,SMILES,"hERG current change (%, negative = inhibition) at 10uM [%]"
1,CC(=O)Nc1ccccc1NC(=O)C/C(C)=N/NC(=O)Cc1cccc2ccccc12,10.8
2,O=C(O)c1cccc(OS(=O)(=O)c2cc(Br)ccc2Br)c1,-9.65
3,CC1(C)NC(=O)N(CC(O)CN(c2ccccc2)S(=O)(=O)c2ccccc2[N+](=O)[O-])C1=O (stereo not drawn),13.7
4,CN(C)[C@@H]1CCC[C@H]1OC(=O)C(c1ccccc1)c1ccccc1,-65.2
5,CC1CCCN(C(=O)c2ccc(Cl)c(S(=O)(=O)N3CCCCCC3)c2)C1 (stereo not drawn),-76.3
6,Cc1cccc(N(C)c2cc(C)nc3nc(C)nn23)c1,-15.8
7,CCN(CC)c1cccc(OCC(=O)N(C)CCC#N)c1,18.9
8,O=C(c1cc(-c2ccccc2)on1)N1CCN(Cc2ccc3c(c2)OCO3)CC1,-50.1
9,CN(Cc1nc2ccccc2[nH]1)Cc1nc(CC2CC2)no1,-14.5
10,Cc1nn(Cc2nnc(SCC(=O)Nc3ccc(Cl)cc3)n2C)c(C)c1[N+](=O)[O-],-22.9
11,N=c1c(C(=O)NCCN2CCOCC2)cc2c(=O)n3ccccc3nc2n1CCc1ccccc1,-72.5
12,C/C=C(\C)C(=O)NCCN1C2=NC[C@H](Cc3ccccc3)N2C[C@H]1Cc1ccc(O)cc1,1.99
13,O=C(CSc1nnc(-c2ccc(S(=O)(=O)N3CCOCC3)cc2)o1)c1ccccc1F,1.84
14,COc1ccc(NC(=O)c2cccnc2)cc1,-11.1
15,Cc1ccc(-c2noc(-c3ccccc3C(=O)N3CCCC3)n2)cc1,-32.3
16,CC(C)CCCN1C(Nc2ccccc2)=NC[C@@H]1CC(C)C,-60.1
17,CN1CCN(C(=O)c2ccc(CS(=O)Cc3ccc(Cl)cc3)o2)CC1 (stereo not drawn),13.1
18,OCCC1CN(Cc2cc3ccccc3o2)CCN1Cc1ccc(F)cc1 (stereo not drawn),-11.8
19,CCc1noc(C)c1C(=O)OC(C)C(=O)NCc1ccc(OC)cc1 (stereo not drawn),-15.3
20,N#Cc1ccc(C23CC4(C2)[C@H](CN(P(=O)(c2ccccc2)c2ccccc2)[C@@H]4c2ccccc2)C3c2ccc(Cl)nc2)cc1 (stereo partly drawn),-8
21,CC1(C)C2CC=C(CN3CCC(O)CC3)C1C2 (stereo not drawn),-7.45
22,COc1ccc(S(=O)(=O)N2CCCC(C(=O)NCCCn3ccnc3)C2)cc1OC (stereo not drawn),7.83

row,SMILES,"hERG current change (%, negative = inhibition) at 10uM [%]"
1,CC(C)CCNC(=O)C1CCN(S(=O)(=O)c2ccc3c(c2)CC(C)N3C(=O)C2CCC2)CC1 (stereo not drawn),-12.7
2,C[C@]12CC[C@@H]3c4ccc(O)cc4CC[C@H]3[C@@H]1CC[C@@H]2OC(=O)CCC1CCCC1,14
3,Cc1c(C(=O)N2CCCCC2)c(S(=O)(=O)Nc2cccc(Br)c2)c(C)n1C,-4.02
4,CN(C)c1cc(-c2ccc(Br)cc2)oc(=O)c1Cl,15.5
5,S=C(Nc1ccc2nc(-c3ccccn3)c(-c3ccccn3)nc2c1)N1CCCCCC1,-15.6
6,N#CC1(c2ccccc2)CCC(NCCc2ccccc2)CC1.O=C(O)C(=O)O (stereo not drawn),-69.5
7,O=C(NCCCN1CCOCC1)c1sc2cc(F)ccc2c1Cl,-44
8,CCOC(=O)/C(C#N)=C/c1cccn1-c1ccc(Cl)cc1,2.73
9,CN1C(=O)Cc2cc(S(=O)(=O)N3CCN(c4ccc(Cl)cc4)CC3)ccc21,-2.2
10,O=C(c1cccc(S(=O)(=O)N2CCCCC2)c1)N1CCN(S(=O)(=O)c2ccc(F)cc2)CC1,-40.6
11,CC(=O)c1c(C)[nH]c(C(=O)OCC(=O)C(C)(C)C)c1C,-2.38
12,COCCn1c(SCC(=O)Nc2ccc(F)cc2F)nc2c([nH]c3ccccc32)c1=O,8.08
13,Cc1ccc(NC(=O)/C(=C/c2cccs2)NC(=O)c2ccco2)c(C)c1,-9.56
14,N/C(=N\OC(=O)COc1ccc(Cl)cc1Br)c1cccnc1,-8.3
15,CC1(C)Cc2cccc(OCC(=O)N3CCN(S(=O)(=O)c4ccccc4F)CC3)c2O1,-14.6
16,CCN(CC)CCn1c(NC(=O)c2ccc(Cl)cc2)nc2ccccc21,-31.5
17,O=C1CCN(Cc2ccccc2)CCN1[C@H](CSc1ccccc1)c1ccccc1,-44.7
18,O=C(NCCc1c[nH]c2ccccc12)/C(=C\c1ccco1)NC(=O)c1ccco1,-21.3
19,COc1cccc(C2=CC(=O)C[C@H](c3ccc(OC)c(OC)c3)C2)c1,-40
20,CCOC(=O)c1ccc(NC(=S)N(CCCN2CCCC(C)C2)Cc2ccco2)cc1 (stereo not drawn),-70.9
21,O=C(Nc1ccccc1Oc1cccnc1)C1CCCN(C/C=C/c2ccc(F)cc2)C1 (stereo not drawn),-76.9
